Reference: PubChem BioAssay (NCATS)
Where “and” joins values, the source holds several entries; their conditions need not be identical. Identical values can stand only once. Values without a mark were called inactive. Records with an inconclusive call do not appear. Entries that show only a call come without a potency. Calls of active or inactive are those of the source. Unless noted, calls come from the whole dose curve; as a rule, active = well fitted curve in the direction sought with a large enough effect; inconclusive = small, poorly fitted or top-dose-only effect, or another doubt; inactive = no such curve, though single readings can be large; an effect the other way counts as inactive or inconclusive.

Columns and labels:
[1] = Cell Viability - BJ (AID 421; calls by dose curve;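 note: potency is the fitted concentration of half-maximal effect; cells exposed to compound for 40 hours at 37 °C before readout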); details: BJ fibroblast viability, qHTS
In short: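 Cytotoxicity in human BJ foreskin fibroblasts is scored as loss of cellular ATP after a 40-hour exposure, measured by luciferase luminescence. Controls are DMSO and 100 uM tamoxifen.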

[2] = Cell Viability - MRC5 (AID 434; calls by dose curve;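 note: potency is the fitted concentration of half-maximal effect; cells exposed to compound for 40 hours at 37 °C; potency reflects cytotoxicity seen as loss of intracellular ATP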); details: MRC5 lung fibroblast viability, qHTS
In short: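 ATP luminescence read-out (CellTiter-Glo, 20 min RT) after 40 hr, 37 °C compound exposure of 1500 MRC5 cells/well. Data normalized to DMSO (basal) and 100 uM tamoxifen (100% inhibition); AC50 from standard Hill equation.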

[3] = Cellular Toxicity (caspase-3) HepG2 (AID 654); details: HepG2 caspase-3 activation, luminescence; series mostly up to 92.2 µM; note: potency is the fitted concentration of half-maximal effect;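 for caspase-3 activation: cells exposed to compound for 16 hours before reading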
In short: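 Caspase 3/7 activation is measured as a luminescence increase (aminoluciferin substrate) after 16 h compound exposure of human hepatocarcinoma HepG2 cells. AC50 values are Hill fits, scaled between DMSO baseline and 100 uM tamoxifen stimulation.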

[4] = Cellular Toxicity (caspase-3) SHSY5Y (AID 657); details: SH-SY5Y caspase-3 activation; series mostly up to 91.7 µM; note: potency is the fitted concentration of half-maximal effect
In short: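 SH-SY5Y human neuroblastoma cells (1500/well) were treated with compounds for 16 h at 37 °C, then Caspase-Glo 3/7 luminescence was read after 1 h at room temperature. Data normalized to DMSO and 10 uM staurosporine; AC50 from Hill fits.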

[5] = Cellular Toxicity (caspase-3) BJ (AID 658); details: BJ fibroblasts, luminescence; Potency: caspase-3 activation; series mostly up to 91.7 µM; note: potency is the fitted concentration of half-maximal effect
In short: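 qHTS, BJ fibroblasts, 1000 cells/well; 5 hr preincubation, 16 hr compound, 37 °C; Caspase-Glo 3/7 reagent, 1 hr RT; luminescence. DMSO = 0%, 10 uM staurosporine = 100%. Hill-equation AC50.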

[6] = MultiTox-Fluor Cytotoxicity Assay - LYMP1-001 - Dead Cells (AID 946); details: LYMP1-001 lymphoblastoid cells, dead-cell protease fluorescence; series mostly up to 92.2 µM; note: potency is the fitted concentration of half-maximal effect
In short: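 Seed 2500 LYMP1-001 cells/well, incubate 5 hr at 37 C; add compound, 16 hr at 37 C; add MultiTox-Fluor reagent, 60 min RT; read dead-cell fluorescence Ex/Em=485/520. Normalize to DMSO and 15 uM tetraoctylammonium bromide.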

[7] = MultiTox-Fluor Cytotoxicity Assay - LYMP1-002 - Live Cells (AID 955); details: LYMP1-002 lymphoblastoid live-cell protease fluorescence viability; series mostly up to 46.1 µM
In short: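 After 16 h compound exposure at 37 C, live LYMP1-002 lymphoblastoid cells (2500/well) were quantified by cleavage of cell-permeant GF-AFC substrate, read at 405/510 nm after 60 min. Concentration-response fitted with Hill equation for AC50.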

[8] = Cell Viability - LYMP1-003 - Assay at 24 hr (AID 963); details: LYMP1-003 lymphoblastoid cell viability; series mostly up to 92.2 µM
In short: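 Concentration-response qHTS: ATP loss measured by CellTiter-Glo luminescence after 24 h compound exposure at 37 C. Cells were LYMP1-003 human lymphoblastoid, 2500 per well. AC50 derived via standard Hill equation modeling.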

[9] = qHTS Assay for Identification of Small Molecule Inducers of Hypoxia Response (AID 2120; active = well fitted curve in the direction sought with a large enough effect in the signal ratio, with a control signal flat, not every such curve was filed as active; the % refers to the signal ratio); details: hypoxia response reporter cells, beta-lactamase ratio readout; series mostly up to 104 µM
In short: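 Reporter induction read as the CCF4 blue/green (460nm/530nm) emission ratio after 2.5 h dye loading at room temperature. ME-180 HRE-beta-lactamase cells received titrated compounds for 17 h at 37 degrees Celsius; AC50 values derived.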

[10] = molecular target: Peroxisome proliferator-activated receptor alpha (Homo sapiens) (UniProt Q07869); test: qHTS assay for small molecule agonists of the peroxisome proliferator-activated receptor alpha (PPARalpha) signaling pathway (AID 651778); details: PathHunter PPARalpha complementation, chemiluminescence, 6 h; max response: active compounds read high
Chain of Peroxisome proliferator-activated receptor alpha (Homo sapiens) (Q07869 whole entry, looked up, the tested form may be a part): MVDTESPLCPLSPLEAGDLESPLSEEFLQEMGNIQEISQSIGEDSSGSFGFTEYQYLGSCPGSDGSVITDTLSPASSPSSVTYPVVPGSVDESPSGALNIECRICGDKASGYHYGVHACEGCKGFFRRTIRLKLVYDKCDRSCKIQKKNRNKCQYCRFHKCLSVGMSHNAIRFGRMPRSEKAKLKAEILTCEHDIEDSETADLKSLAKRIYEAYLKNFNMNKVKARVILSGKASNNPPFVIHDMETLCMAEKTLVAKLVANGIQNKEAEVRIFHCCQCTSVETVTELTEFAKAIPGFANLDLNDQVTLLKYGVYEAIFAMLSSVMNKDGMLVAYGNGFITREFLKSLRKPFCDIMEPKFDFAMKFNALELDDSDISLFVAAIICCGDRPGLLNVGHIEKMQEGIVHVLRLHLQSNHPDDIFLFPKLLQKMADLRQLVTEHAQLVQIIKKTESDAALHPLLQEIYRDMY
In short: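 Enzyme-fragment complementation assay in which ligand-bound PPARalpha translocates and forms an active enzyme that generates chemiluminescence. Cells were plated overnight, exposed to compound for 6 hr at 37 C, and then given detection reagent for 60 min at room temperature.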

[11] = qHTS assay for cell viability of the p53RE-bla HCT-116 cell line (AID 743292); details: p53RE-bla HCT-116 viability, ATP luminescence, 16 h; series mostly up to 95 µM; note: nearly all actives have a fitted effect of over 55% in size
In short: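 After plating at 4,000 cells per well and a 5 h rest at 37 C, HCT-116 cells carrying p53RE-bla received test chemicals in DMSO. Sixteen hours later at 37 C, CellTiter-Glo was added and luminescence recorded following 30 min at room temperature.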

[12] = Cellular Toxicity (caspase-3) Jurkat (AID 655); details: Jurkat caspase-3 activation, luminescence; caspase-3 activation: at 92.2 µM (top of the series), DMSO = 0%, tamoxifen = 100%;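 note: cells exposed to compound for 16 h at 37 °C before reading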; note: potency is the fitted concentration of half-maximal effect
In short: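 Jurkat cells (5000/well) in complete medium were treated with compounds for 16 hr at 37 °C, then Caspase-Glo 3/7 luminescence was read after 20 min at room temperature. Data normalized to DMSO (basal) and 100 uM tamoxifen (100%); AC50 from Hill fit.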

[13] = Cellular Toxicity (caspase-3) MRC-5 (AID 659); details: MRC-5 cells, luminescence, normalized: DMSO 0%, 10 µM staurosporine 100%; series mostly up to 91.7 µM
In short: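 MRC-5 fibroblasts, 1500/well; 16 h cpd, 37 °C; Caspase-Glo 3/7, 1 h RT; lumi read. Norm: DMSO = 0%, 10 uM staurosporine = 100%. Hill-fit AC50 from qHTS conc-response.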

[14] = Cellular Toxicity (caspase-3) Mesangial (AID 660); details: mesangial cells, normalized: DMSO 0%, 100 µM tamoxifen 100%; series mostly up to 91.7 µM;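 note: combined caspase 3 and 7 activity read by Caspase-Glo luminescence; cells exposed to compound for 16 h before the caspase read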
In short: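 Caspase 3/7 activation measured by Caspase-Glo 3/7 luminescence (20 min, room temperature) following 16 h exposure of mesangial cells (1000/well); AC50 from Hill-equation fit, normalized to DMSO and 100 uM tamoxifen.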

[15] = Cellular Toxicity (caspase-3) SK-N-SH (AID 661); details: SK-N-SH caspase-3 activation, qHTS, DMSO as zero, staurosporine as full; series mostly up to 91.7 µM
In short: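 Caspase 3/7 activation was read by luminogenic substrate cleavage after 16 hour treatment of SK-N-SH cells. Signal was scaled between DMSO and 10 uM staurosporine, and concentration-response data were fitted with the Hill equation for AC50.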

[16] = Cellular Toxicity (caspase-3) Hek293 (AID 664); details: HEK293 caspase-3 activation, DMSO = 0%, 100 µM tamoxifen = 100%; at 92.2 µM (top of the series);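 note: cells exposed to compound for 16 h at 37 °C before readout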
In short: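 Concentration-response qHTS: caspase 3/7 activation measured by luminescent aminoluciferin substrate cleavage after 16 h compound exposure of Hek 293 cells. AC50 from Hill equation, with DMSO as basal and 100 uM tamoxifen as 100%.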

[17] = Cellular Toxicity (caspase-3) Renal Proximal Tubule (AID 667); details: renal proximal tubule cells, primary cells freshly taken from rat; Potency: caspase-3 activation; series mostly up to 91.7 µM;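 note: cells exposed to compound for 16 hours at 37 °C before detection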
In short: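 Primary rat proximal tubule cells, 1000/well, 5 h plating at 37 °C, then compound 16 h at 37 °C. Caspase-Glo 3/7 reagent, 1 h RT, luminescence. Normalized to DMSO (basal) and 10 uM staurosporine (100%); Hill-fit AC50.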

[18] = Cell Viability - LYMP1-002 - Assay at 16 hr (AID 948); details: LYMP1-002 lymphoblastoid cell viability; series mostly up to 92.2 µM; note: potency is the fitted concentration of half-maximal effect
In short: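 Human lymphoblastoid cells (LYMP1-002), 2500/well, were preincubated 5 hr at 37 C, then exposed to compounds for 16 hr at 37 C in complete medium. Cellular ATP was read by CellTiter-Glo luminescence after 30 min at room temperature; AC50 from Hill fits.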

[19] = Cell Viability - LYMP2-026 (AID 989); details: LYMP2-026 lymphoblastoid cell viability, qHTS; series mostly up to 92.2 µM; note: nearly all actives have a fitted effect of over 50% in size
In short: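 Cytotoxicity read as ATP-dependent luminescence (CellTiter-Glo, 30 min room temperature) after 24 h compound treatment at 37 C. LYMP2-026 lymphoblastoid line seeded at 2500 cells/well; AC50 derived by standard Hill equation.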

[20] = Cell Viability - LYMP1-002 - Assay at 24 hr (AID 993); details: LYMP1-002 lymphoblastoid cells viability; series mostly up to 92.2 µM; note: potency is the fitted concentration of half-maximal effect
In short: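 qHTS cytotoxicity at 24 h: CellTiter-Glo ATP luminescence in lymphoblastoid line LYMP1-002 incubated with compound at 37 °C. Concentration-response modeled with the Hill equation for AC50; tetraoctylammonium bromide served as positive control.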

Row | Compound | Potency [1] | Potency [2] [µM] | Potency [3] | Potency [4] | Potency [5] | Potency [6] | outcome [7] | Potency [8] | Potency [9] | max response [10] | Potency [11] | Potency [12] | outcome [13] | outcome [14] | outcome [15] | caspase-3 activation [16] | Potency [17] | Potency [18] | Potency [19] | Potency [20]
1 | C[C@@H]1CC2(OC(O)[C@]3(C)O[C@H]23)O[C@H]2C[C@@]3(C)[C@@H]4CC[C@H]5C(C)(C)C(O[C@@H]6OC[C@@H](O)[C@H](O)[C@H]6O)CC[C@@]56C[C@@]46CC[C@]3(C)[C@@H]12 (stereo partly drawn) | > 92 µM | > 92 | 31.6 µM (active) | inactive | 31.6 µM (active) | inactive | inactive | inactive | inactive | 6.75% | inactive | – | – | – | – | – | – | – | – | –
2 | C1CCCNCC1 | > 92 µM | > 92 | inactive | inactive | inactive | inactive | inactive | inactive | inactive | 0.101% | inactive | inactive | inactive | inactive | inactive | 2.08% | inactive | inactive | inactive | inactive
3 | Cc1ccc(S(N)(=O)=O)cc1 | > 92 µM | > 92 | inactive | inactive | inactive | inactive | inactive | inactive | inactive | -6.35% and -0.652% | inactive | inactive | inactive | inactive | inactive | -1.71% | inactive | inactive | inactive | inactive
4 | CC(=O)c1ccc(Cl)c(Cl)c1Cl | > 92 µM | > 92 | inactive | inactive | inactive | inactive | inactive | inactive | inactive | -0.114% | inactive | inactive | inactive | inactive | inactive | 0.887% | inactive | inactive | inactive | inactive
5 | CC(C)OCC1CO1 (stereo not drawn) | > 92 µM | > 92 | inactive | inactive | inactive | inactive | inactive | inactive | inactive | -4.21% | inactive | inactive | inactive | inactive | inactive | -0.484% | inactive | inactive | inactive | inactive
6 | Nc1cc(C(=O)O)c(O)c(S(=O)(=O)O)c1 | > 92 µM | > 92 | inactive | inactive | inactive | inactive | inactive | inactive | inactive | -5.08% | inactive | inactive | inactive | inactive | inactive | 0.407% | inactive | inactive | inactive | inactive
7 | CC(=O)OC1CC(C)OC(C)O1 (stereo not drawn) | > 92 µM | > 92 | inactive | inactive | inactive | inactive | inactive | inactive | inactive | -4.25% and 0.0018% | inactive | inactive | inactive | inactive | inactive | 2.93% | inactive | inactive | inactive | inactive
8 | OC1CCCCC1 | > 92 µM | > 92 | inactive | inactive | inactive | inactive | inactive | inactive | inactive | -5.19% | inactive | inactive | inactive | inactive | inactive | -0.682% | inactive | inactive | inactive | inactive
9 | Cc1ccc(N)cc1[N+](=O)[O-] | > 92 µM | > 92 | inactive | inactive | inactive | inactive | inactive | inactive | inactive | -0.223% | inactive | inactive | inactive | inactive | inactive | -1.57% | inactive | inactive | inactive | inactive
10 | Cc1cccnc1 | > 92 µM | > 92 | inactive | inactive | inactive | inactive | inactive | inactive | inactive | -1.1% | inactive | inactive | inactive | inactive | inactive | -1.09% | inactive | inactive | inactive | inactive
11 | COc1cc(-c2ccc(N=C=O)c(OC)c2)ccc1N=C=O | > 92 µM | > 92 | inactive | inactive | inactive | inactive | inactive | inactive | inactive | 20.1% | inactive | inactive | inactive | inactive | inactive | 2.71% | inactive | inactive | inactive | inactive
12 | CC(=O)Nc1cccc(C)c1 | > 92 µM | > 92 | inactive | inactive | inactive | inactive | inactive | inactive | inactive | -3.01% | inactive | inactive | inactive | inactive | inactive | -2.37% | inactive | inactive | inactive | inactive
13 | C=C1CC[C@H](O)C/C1=C/C=C1\CCC[C@]2(C)[C@@H]([C@H](C)CCCC(C)C)CC[C@@H]12 | 61.2 µM (active) | – | inactive | 31.6 µM (active) | inactive | 39.8 µM (active) | – | – | inactive | -0.403% | – | 31.6 µM (active) | inactive | – | – | 173% (active) | – | 50.1 µM (active) | – | 50.1 µM (active)
